Values joined by “and” are separate entries in the source; they are usually repeats but may differ in a detail not shown here. Equal values may be shown once. Active and inactive are the calls of the source. Unless noted, no rule for the calls is given here.
Experiments:
[1] = compound effects on lung adenocarcinoma cell viability – A549, calcein-AM fluorescence, 48 h, basal, profiling panel (AID 1162); conditions: higher = more signal; also: test concentration not given here
[2] = compound effects on differentiated 3T3-L1 adipocyte viability – cell-based, 3T3-L1 adipocytes, calcein-AM fluorescence, 48 h, basal, profiling panel (AID 1163); conditions: 3T3-L1 adipocytes viability, higher = more signal; also: test concentration not given here
[3] = compound effects on hepatocellular carcinoma cell viability – HepG2, calcein-AM fluorescence, 48 h, basal, profiling panel (AID 1164); conditions: higher = more signal; also: test concentration not given here
[4] = compound effects on multiple myeloma cell viability – MM1S, calcein-AM fluorescence, 48 h, basal, profiling panel (AID 1165); conditions: higher = more signal; also: test concentration not given here
[5] = calcein-AM signal in unstimulated myeloma cells – cell-based, calcein-AM fluorescence, 48 h, PK04 Diversity Set, profiling panel (AID 1166); conditions: RPMI8226 myeloma viability, higher = more signal;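 also: cells grown under basal conditions without added stimulus; test concentration not given here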
[6] = JC-1 mitochondrial signal, unstimulated HepG2 cells – cell-based, JC-1 fluorescence, 24 h, 100 nL compound, profiling panel (AID 1167); conditions: HepG2 mitochondrial potential, higher = more signal; also: test concentration not given here
[7] = JC-1 mitochondrial signal, unstimulated adipocytes – cell-based, JC-1 fluorescence, 3T3-L1 adipocytes, 24 h, 100 nL compound, profiling panel (AID 1168); conditions: JC-1 mitochondrial fluorescence, higher = more signal, called active from +8 up or from −8 down; also: test concentration not given here
[8] = JC-1 mitochondrial signal, unstimulated myeloma cells – cell-based, JC-1 fluorescence, RPMI8226, 24 h, 100 nL compound, profiling panel (AID 1169); conditions: JC-1 mitochondrial potential fluorescence, higher = more signal; also: test concentration not given here
[9] = JC-1 mitochondrial signal, unstimulated MM1S myeloma – cell-based, JC-1 fluorescence, 24 h, 100 nL compound, profiling panel (AID 1170); conditions: MM1S mitochondrial potential, higher = more signal; also: test concentration not given here
[10] = resazurin metabolic signal in A549 cells – cell-based, resazurin fluorescence, 24 h, PK04 Diversity Set, profiling panel (AID 1171); conditions: A549 viability, higher = more signal, called active from +8 up or from −8 down; also: test concentration not given here
[11] = resazurin metabolic signal in HepG2 cells – cell-based, resazurin fluorescence, 24 h, PK04 Diversity Set, profiling panel (AID 1172); conditions: HepG2 viability, higher = more signal; also: test concentration not given here
[12] = budding yeast growth changes without added modifier – OD600, strain BY4716, 24 h, basal condition, primary screen (AID 1173); conditions: S. cerevisiae BY4716 growth, OD600, 24 h; higher = more signal, called active from +8 up or from −8 down
[13] = viability profiling in MM1S myeloma cells – cell-based, resazurin fluorescence, basal, 24 h, PK04 Diversity Set, profiling panel (AID 1174); conditions: higher = more signal, called active from +8 up or from −8 down; also: test concentration not given here
[14] = target: Dihydroorotate dehydrogenase (quinone), mitochondrial (Plasmodium falciparum (isolate 3D7)) (UniProt Q08210); assay: inhibition of P. falciparum DHODH – biochemical, C-terminal His tag, absorbance 600 nm, primary screen (AID 1175); conditions: PfDHODH enzyme, DCIP absorbance 600 nm; higher = more signal, called active from +8 up or from −8 down;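 also: recombinant parasite enzyme with a five histidine tag at its C terminus; test concentration not given here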
[15] = inhibition of PAO1 biofilm formation – strain PAO1, LB-PBS medium, absorbance 600 nm, primary screen (AID 1176); also: test concentration not given here; conditions: P. aeruginosa PAO1 growth/biofilm, A600, 12 h; higher = more signal
[16] = growth modulation of vineyard yeast isolate – strain RM11-1a, OD600, basal, 24 h, primary screen (AID 1177);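 also: cultures grown under basal conditions with no added stressor; test concentration not given here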; conditions: S. cerevisiae RM11-1a growth, OD600, 24 h; higher = more signal, called active from +8 up or from −8 down
[17] = growth of efflux-deficient E. coli DRC39 – strain DRC39, OD650, 24 h, E. coli filamentation inducers, primary screen (AID 1178);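 also: growth measured as culture turbidity by optical density at 650 nm; test concentration not given here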; conditions: E. coli DRC39 acrAB, higher = more signal, called active from +8 up or from −8 down
[18] = growth of efflux-deficient E. coli DRC39 – strain DRC39, OD650, 48 h, E. coli filamentation inducers, primary screen (AID 1179);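 also: screen aims at cell division blockers that make cells filament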; conditions: E. coli DRC39 delta-acrAB growth, higher = more signal, called active from +8 up or from −8 down
[19] = viability profiling in RPMI8226 myeloma cells – cell-based, resazurin fluorescence, basal, 24 h, PK04 Diversity Set, profiling panel (AID 1180); conditions: higher = more signal;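 also: RPMI8826 multiple myeloma cell line at 5000 cells per well; test concentration not given here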
[20] = target: E3 ubiquitin-protein ligase XIAP (Homo sapiens) (UniProt P98170); assay: small molecules binding XIAP protein – biophysical, small-molecule microarray, fluorescence 635 nm, primary screen (AID 1181); conditions: higher = more signal;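 also: score merges 667 nm emission and signal to noise over triplicate slides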
Sequence of E3 ubiquitin-protein ligase XIAP (Homo sapiens) (P98170 whole entry, looked up): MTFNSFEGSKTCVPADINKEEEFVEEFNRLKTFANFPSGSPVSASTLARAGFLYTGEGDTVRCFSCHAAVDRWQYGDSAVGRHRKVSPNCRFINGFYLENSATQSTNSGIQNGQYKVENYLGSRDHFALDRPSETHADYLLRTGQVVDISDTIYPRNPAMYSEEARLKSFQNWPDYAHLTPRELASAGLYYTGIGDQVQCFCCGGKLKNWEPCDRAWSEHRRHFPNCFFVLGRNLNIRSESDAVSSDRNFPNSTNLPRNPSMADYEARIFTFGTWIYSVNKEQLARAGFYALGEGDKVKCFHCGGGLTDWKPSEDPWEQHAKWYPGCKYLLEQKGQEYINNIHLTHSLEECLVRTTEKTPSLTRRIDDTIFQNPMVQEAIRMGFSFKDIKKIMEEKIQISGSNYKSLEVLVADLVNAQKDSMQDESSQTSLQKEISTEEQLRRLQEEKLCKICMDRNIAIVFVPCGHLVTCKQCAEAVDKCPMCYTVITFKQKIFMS

Sequence of Dihydroorotate dehydrogenase (quinone), mitochondrial (Plasmodium falciparum (isolate 3D7)) (Q08210 whole entry, looked up): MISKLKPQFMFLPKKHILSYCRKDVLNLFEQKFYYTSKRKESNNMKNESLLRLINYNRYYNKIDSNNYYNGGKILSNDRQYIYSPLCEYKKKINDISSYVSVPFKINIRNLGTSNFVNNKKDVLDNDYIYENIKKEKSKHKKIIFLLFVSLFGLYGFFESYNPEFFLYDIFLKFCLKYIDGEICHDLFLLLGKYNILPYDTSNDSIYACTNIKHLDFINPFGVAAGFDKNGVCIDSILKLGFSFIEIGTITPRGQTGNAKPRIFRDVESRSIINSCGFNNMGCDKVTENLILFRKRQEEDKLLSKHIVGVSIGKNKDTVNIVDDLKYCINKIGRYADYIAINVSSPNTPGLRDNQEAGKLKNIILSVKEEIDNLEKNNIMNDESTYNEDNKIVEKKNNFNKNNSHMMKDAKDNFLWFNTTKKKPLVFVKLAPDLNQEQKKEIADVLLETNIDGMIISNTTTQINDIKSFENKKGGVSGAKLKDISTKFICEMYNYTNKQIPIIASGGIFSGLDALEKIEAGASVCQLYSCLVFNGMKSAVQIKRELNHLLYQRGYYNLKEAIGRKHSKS

| Compound | z-score [1] | z-score [2] | z-score [3] | z-score [4] | z-score [5] | z-score [6] | z-score [7] | z-score [8] | z-score [9] | z-score [10] | z-score [11] | z-score [12] | z-score [13] | composite z-score [14] | z-score [15] | z-score [16] | z-score [17] | z-score [18] | z-score [19] | composite z-score [20] |
| --- | --- | --- | --- | --- | --- | --- | --- | --- | --- | --- | --- | --- | --- | --- | --- | --- | --- | --- | --- | --- |
| COC(=O)C1=C(C)N(Cc2ccccc2)C2=C3C(=O)CCC[C@@H]3[C@@](O)(C(=O)OC)C(=O)N2[C@@H]1c1ccccc1 | 0.941 and 0.383 | 0.662 and -0.219 | 0.408 and -0.0984 | -2.99 | 0.28 and -2.5 | 1.07 and -0.0794 | -0.512 (inactive) and 0.739 (inactive) | 0.0423 and -0.467 | 1.36 and -0.505 | 0.477 (inactive) and 0.238 (inactive) | 0.444 and 0.105 | -2.18 (inactive) and -2.94 (inactive) | 0.478 (inactive) and 0.111 (inactive) | -0.13 (inactive) and -0.103 (inactive) | -0.847 (inactive) | -0.387 (inactive) and -0.728 (inactive) | 0.875 (inactive) and 0.548 (inactive) | 0.37 (inactive) and 0.0908 (inactive) | 0.74 and 0.619 | -0.0601 and -0.0118 |
| CCCCCN1CC=CC23O[C@@H]4C=CCCOC(=O)C4[C@H]2C(=O)N(C(C)CO)[C@@H]3C1=O (stereo not given in full) | -0.345 and -0.691 | 0.94 and -0.707 | -1.46 and -0.31 | 0.737 and 0.402 | 0.254 and -0.282 | -0.473 and -1.11 | -0.354 (inactive) and -0.522 (inactive) | 0.861 and -0.0156 | -0.141 and 0.641 | 1.08 (inactive) and 0.713 (inactive) | 1.77 and 0.86 | -0.252 (inactive) and 1 (inactive) | 1.24 (inactive) and -0.0383 (inactive) | -1.97 (inactive) and -0.391 (inactive) | -0.193 (inactive) and 0.0683 (inactive) | -0.0686 (inactive) and 0.825 (inactive) | 0.213 (inactive) and 0.0972 (inactive) | -0.123 (inactive) and -0.105 (inactive) | 1.18 and -0.0579 | 0.216 and -0.323 |
| CCOC(=O)NN=C1C[C@@H](O)[C@@H](O)[C@@H]2[C@@H]3C(=O)N(Cc4ccc5c(c4)OCO5)C(=O)[C@@H]3CC[C@@H]12 | 1.24 | -0.54 | 0.32 | 0.511 | 0.466 | 0.598 | 1.11 (inactive) | 0.612 | -1.25 | 0.0533 (inactive) | 0.321 | -0.143 (inactive) | 0.591 (inactive) | -0.225 (inactive) | 0.246 (inactive) | 0.52 (inactive) | 0.69 (inactive) | 0.819 (inactive) | 0.457 | -0.492 |

Source: PubChem BioAssay
